Results from the supplement of paper PMC3334620.
Over roughly 33,000 sequences, “E-score (-0.5 to 0.5)” has its median near -0.036; the highest 2% begin near 0.37. This is one part of a sample in which the highest values are shown more often than they occur.

target: T1, Yer064c (UniProt P40041); experiment: PBM E-score (8-mer binding enrichment) (E-score (-0.5 to 0.5)); higher = stronger / more preferred TF binding; settings: protein concentration: 200 nM; construct: GST-full length
T1 sequence: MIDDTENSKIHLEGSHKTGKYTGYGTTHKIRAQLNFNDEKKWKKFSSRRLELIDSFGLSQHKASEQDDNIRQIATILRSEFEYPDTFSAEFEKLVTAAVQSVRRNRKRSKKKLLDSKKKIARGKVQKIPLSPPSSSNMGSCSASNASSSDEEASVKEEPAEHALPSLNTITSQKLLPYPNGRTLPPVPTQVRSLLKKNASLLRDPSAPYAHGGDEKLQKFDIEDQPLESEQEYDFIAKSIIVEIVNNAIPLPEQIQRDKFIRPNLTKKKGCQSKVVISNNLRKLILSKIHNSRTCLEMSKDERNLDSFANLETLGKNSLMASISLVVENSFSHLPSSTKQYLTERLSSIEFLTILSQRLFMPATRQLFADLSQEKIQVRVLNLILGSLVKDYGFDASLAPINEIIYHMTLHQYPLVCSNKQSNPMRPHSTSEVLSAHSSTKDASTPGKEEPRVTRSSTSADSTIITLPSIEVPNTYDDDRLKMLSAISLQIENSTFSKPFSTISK
Protocol: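 Universal 'all 10-mer' protein binding microarrays (Agilent AMADID 015681) probed with GST-tagged S. cerevisiae TFs (full-length or DBD) made by in vitro transcription/translation (PURExpress), about 100-200 nM. Bound TF was detected with fluorescent anti-GST. Each ungapped 8-mer (which stands for itself and its reverse complement) is scored by the PBM enrichment score (E-score), a modified Wilcoxon-Mann-Whitney statistic from -0.5 to +0.5, computed with the Universal PBM Analysis Suite. Scale: above 0.35 generally sequence-specific binding.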

Sequence	PBM E-score
CCGGGTAA	-0.0414
AGGGGGTC	-0.406
AGGCGACG	-0.346
CAATTGCG	-0.0914
ACCCTATG	0.155
CCTTGGTA	0.00702
GACTCTCC	0.411
ACTCAGCC	0.335
AAGAGTGG	-0.242
CGTGGAGC	-0.124
ACAGTCTC	0.146
ACGAGAGC	-0.143
AGTAGTCA	0.478
ACACCAGG	-0.148
CAGACTCA	0.396
GACTCCGA	0.417
CCTTCGGC	-0.197
CTTAGTCA	0.483
CGGCTGCA	-0.189
CCGAGCAA	-0.287
ACCCAGAT	-0.0932
AGTGAGTC	0.474

Sequence	PBM E-score
AGGCTACG	-0.232
ATGACCGG	-0.128
CGACTACA	0.351
CTTTAACA	-0.0802
GAGTCGCC	0.439
AGGGATAA	0.093
AAGCATAT	0.0236
AATCATAG	0.433
CGAGTCTC	0.307
CCAGAACC	-0.1
ATGACCGA	-0.0163
AACACACC	0.0884
ATAGGCAG	-0.0153
CTCATGAG	0.3
CTGACTGC	0.348
GCAGTCCA	0.123
CCTAGTCC	0.0749
CTAAGTCC	0.148
AGGACTCC	0.335
GAGCAATC	0.146
CGATCATA	0.0235
CATTCATA	0.195

Sequence	PBM E-score
AGACGAAT	0.00164
AGTCTTCG	0.418
ATCCGAAT	0.0995
AAGACTGG	0.1
AAGGATCC	-0.15
GTTCAGAA	0.00278
ACTACGAC	0.302
CGTCACGA	-0.0925
TACTAAAA	-0.00832
AGAGTCCC	0.0408
GAGCACAA	0.0121
GTAGCGAA	-0.0282
GAGAAGCC	-0.201
AGTAGTCC	0.302
CAACTCAC	0.224
GACTACGC	0.391
CAGTACTC	0.24
AATCAGTA	0.234
ATGGGCTG	-0.0763
TACTCCAA	0.00552
CATCACTA	0.0474
AGTCAGTG	0.427

Sequence	PBM E-score
AATTGTCA	0.0267
GCGCTTTA	-0.161
GACTCCCC	0.405
CATCATCA	0.161
TGACTCAA	0.492
ACAGCCTC	-0.308
AATCATAA	0.418
AATAGGCT	-0.0339
AGTCGTTG	0.326
CATTCACA	-0.00304
GAACTCAA	0.145
CGAGTCGC	0.383
CGACTATA	0.374
AACTCAAC	0.123
CACTATAA	-0.0109
GTCGGCGA	0.141
AGTGATAA	-0.0496
CTTGATTA	0.303
ATTCTCTG	0.0149
CAAACGCA	-0.0486
AGACTACA	0.344
